Results: PMC12136788
Residue numbers refer to the chain shown, from its start. The full ranking holds about 5,800 sequences; the median of “enrichment r” is about 0.54, and the highest 2% start at about 16. This excerpt belongs to a sample that is enriched for the highest values.

B1: chr14:95709946:95710881:-|three_prime_utr|ENSG00000100721|control|control|control (ssRNA)
RNA: GGGAGUUCUACAGUCCGACGAUCUCUGGGAGGAAUGGACAGACAGAGGAUGAGCUCUACCCAGGGCCUGCAGGACCUGCCUGUAGCCCACUCUGCUCGCCUUAGCACUACCACUCCUGCCAAGGAGGAUUCCAUUUGGCAGAGCAACAGAGGAUUGAGCAUCA
B2: chr5:138873012:138874556:-|CDS|ENSG00000146006|control|control|control (ssRNA)
RNA: GGGAGUUCUACAGUCCGACGAUCUUUAUUAUUUUUAUAGUGUUCAUCUCCAGGAAGUGCUGCCCUCCCACUUUAAGAAGAAUUAGGCAGUGCUCAAUGGUUCAGAACCACAGGCAGCUCCGAUCCCAAACACGACUCCAUAUGCAACAGAGGAUUGAGCAUCA
B3: chr5:72207278:72207408:+|3pUTR|ENSG00000131711|msi1_unk|total|mutant (ssRNA)
RNA: GGGAGUUCUACAGUCCGACGAUCAGAGAACAAUGACCUCAUUUUAUUUUCUAUGUCCGUUAUUUAUUUCAAAAUUAACAUUUCCGUUGAUUUUUGUCUGAUAAGUCUAUGUUUUGCACUGCUAACUAUGAUGAGGGUUUAAAACAACAGAGGAUUGAGCAUCA
B4: chr1:93866283:93869944:-|three_prime_utr|ENSG00000067334|control|control|control (ssRNA)
RNA: GGGAGUUCUACAGUCCGACGAUCUUUAUUUACUUAUUAAAGACGUUUGGAAAACUAACACCAUCAUCUAAAUUAAUUUACCAUAGACUGGCCCUGUUCAUACAGGAAUUUGUAUUUGGAAAAAGUUGAUUUGAGAAUCGAUUACAACAGAGGAUUGAGCAUCA
B5: chr16:30603633:30603734:-|3pUTR|ENSG00000156853|unk|total|mutant (ssRNA)
RNA: GGGAGUUCUACAGUCCGACGAUCGUUAAGUACCACAUUCUCCUCUAAACCUUGCCUACGACAUGUUUAAUACUUCAUCUACACCGCAGCCCUUCAGAUAAUCACAACCACUUUGCCCCCAAGUUUUCAGGUUAAGCCGCAUGACAACAGAGGAUUGAGCAUCA
B6: chr2:32224452:32224765:-|three_prime_utr|ENSG00000091106|control|control|control (ssRNA)
RNA: GGGAGUUCUACAGUCCGACGAUCUCGUGUGAGCAGUGAUGGAUGGCUUGCCUUCAUGGGUGUAUUUGAGAAUCUUAAGCAAUUAGUGUUUUUUGACUUUAGUACUAAAGAAUUUCUACCUGAUCCAGCAUUAGUCAGAAAACUCAACAGAGGAUUGAGCAUCA
B7: ENSG00000198589:be:win_6851|CDS|ENSG00000198589|bound_else_gene|NA|bound_elsewhere_windowed (ssRNA)
RNA: GGGAGUUCUACAGUCCGACGAUCAAGUUCCAAAGUUUCACUAUGGUACUCAUUACUCAACUGCAAGUUUUGUUCUUGCAUGGCUGCUAAGAAUAGAACCCUUUACAACUUAUUUCCUAAAUUUGCAAGGAGGCAAAUUUGAUCCAACAGAGGAUUGAGCAUCA
B8: chr9:15474029:15474130:-|CDS|ENSG00000164985|unk|FALSE|unique (ssRNA)
RNA: GGGAGUUCUACAGUCCGACGAUCAAGAAAAGAGCCGGAUAAAAAAGAGGGGAAGAAAGAAGUUGAAUCAAAAAGGAAAAAUUUAGCUAAAACAGGGGUUACUUCAACCUCCGAUUCUGAAGAAGAAGGAGAUGAUCAAGAAGGCAACAGAGGAUUGAGCAUCA
B9: chr12:57516587:57516808:-|three_prime_utr|ENSG00000175197|control|control|control (ssRNA)
RNA: GGGAGUUCUACAGUCCGACGAUCCCCCCACUUGGGCCACACUACCCACCUUUCCCAGAAGUGGCUACUGACUACCCUCUCACUAGUGCCAAUGAUGUGACCCUCAAUCCCACAUACGCAGGGGGAAGGCUUGGAGUAGACAAACAACAGAGGAUUGAGCAUCA
B10: chr8:42175261:42175472:-|3pUTR|ENSG00000104368|msi1|FALSE|unique (ssRNA)
RNA: GGGAGUUCUACAGUCCGACGAUCGUAUUCCUUUUGUGUACAGUGUGUAAAGUGUAAAUCCUUUUUCUUUAUAAACUUUAGAGUAGCAUGAGAGAAUUGUAUCAUUUGAACAACUAGGCUUCAGCAUAUUUAUAGCAAUCCAUGCAACAGAGGAUUGAGCAUCA
B11: chr5:132696315:132696416:-|3pUTR|ENSG00000131437|msi1|FALSE|unique (ssRNA)
RNA: GGGAGUUCUACAGUCCGACGAUCGUUGUACUACUACUCUUCAAUUGUACUGUGCAGGGAAGUUGGGGGAACAGUUCAUACUAUAGAGAGUUACAGUUUAGAUGUAUGUGUAAAUCGAUUAGCUAUUUAUCCAACUACUGUAUACAACAGAGGAUUGAGCAUCA
B12: chr8:6757792:6757893:+|3pUTR|ENSG00000155189|msi1|FALSE|unique (ssRNA)
RNA: GGGAGUUCUACAGUCCGACGAUCAUUUAUUACAACUUGACAGCUCCAAGCUCUUAUUACUAAAGUAUUUAGUAUCUUGCAGCUAGUUAAUAUUUCAUCUUUUGCUUAUUUCUACAAGUCAGUGAAAUAAAUUGUAUUUAGGAACAACAGAGGAUUGAGCAUCA
B13: chr5:141515350:141515460:-|3pUTR|ENSG00000131504|msi1_unk|FALSE|overlapping (ssRNA)
RNA: GGGAGUUCUACAGUCCGACGAUCCUCAGCUUUCCAUCCCCAGCUAGGAAGAAAGAAUGGCACUCUUGGGCUUGGCCCAGAAUUAGAGUUAUUAGAGCAAGAGAGAGCUUAGGAAGCAUGAGGGCAACUAUAGUGAGGCCUUAUCAACAGAGGAUUGAGCAUCA
B14: chr8:42175261:42175472:-|3pUTR|ENSG00000104368|msi1|total|mutant (ssRNA)
RNA: B10 RNA with U78C, A79C, U83C, A84C, U114C, A115C, U132C, A133C
B15: chr5:141515350:141515460:-|3pUTR|ENSG00000131504|msi1_unk|total|mutant (ssRNA)
RNA: B13 RNA with U44C, A45C, U83C, A84C, U92C, A93C, U109C, A110C, U130C, A131C
B16: chr8:103332422:103332528:+|3pUTR|ENSG00000164930|msi1|total|mutant (ssRNA)
RNA: GGGAGUUCUACAGUCCGACGAUCUUUUUUAACAUUCCGAAUAUUACAUUUUGUAUUAUACAGUACCUUUCUCAGACAUUUUGCCGAAUUCAUUUCGGCAGCUCACCCGGAUUUUGCUGAACAUUAAAAAGUGUGACCGCGAUACAACAGAGGAUUGAGCAUCA
B17: chr8:103332422:103332528:+|3pUTR|ENSG00000164930|msi1|FALSE|unique (ssRNA)
RNA: B16 RNA with C36U, C37A, C83U, C84A, C106U, C107A, C136U, C137A
B18: chr5:132696315:132696416:-|3pUTR|ENSG00000131437|msi1|total|mutant (ssRNA)
RNA: B11 RNA with U83C, A84C, U98C, A99C, U119C, A120C
B19: chr7:80742675:80742739:-|3pUTR|ENSG00000075223|msi1_unk|FALSE|overlapping (ssRNA)
RNA: GGGAGUUCUACAGUCCGACGAUCGUAGCUUGACAAUUCAGUGACUUAAUAUCUAUUCCAUUUGUAUUGUACAUAAAAUUUUCUAGAAAUACACUUUUUUCCAAAGUGUAAGUUUGUGAAUAGAUUUUAGCAUGAUGAAACUGUCAACAGAGGAUUGAGCAUCA
B20: chr5:138184526:138184629:+|CDS|ENSG00000112984|unk|FALSE|unique (ssRNA)
RNA: GGGAGUUCUACAGUCCGACGAUCGUGCAUGCCCCACCUAUGCAACUGGGAUUCCCAUCCCUGCACUCGUUCAUCAAGGAACAUAGUCUUCAGGUAUCCCCCAGCUUAGAGAAAGGGGCUAAGGCAGACACAGGCCUUGAUGAUCAACAGAGGAUUGAGCAUCA
B21: chr4:65323451:65323552:-|3pUTR|ENSG00000145242|msi1|total|mutant (ssRNA)
RNA: GGGAGUUCUACAGUCCGACGAUCAUCAAGAAAAAGUACAAUACAGGGUGUAUAUUUAUUUUUUGUGUUAUAAAGUUUACUUUCCGUUGCUCUUCCCGAGAUUAUCCGGUAAUAAAUGUGUAUAUACUGUAUAAUUUGCAAUAUCAACAGAGGAUUGAGCAUCA
B22: chr11:70485313:70487720:-|CDS|ENSG00000162105|control|control|control (ssRNA)
RNA: GGGAGUUCUACAGUCCGACGAUCUGGGGCGACGUCACAGAGAUCAAAAGCCCGAUUCUCUCAGGCCCAAAGGCAAACGUUAUUAGUGAAUUGAACUCUAUCCUACAGCAAAUGAACCGAGAGAAAUUGGCAAAGCCGGGGGAACAACAGAGGAUUGAGCAUCA

target: MSI1 full-length (mouse, UniProt Q61474 1-362); experiment: nsRBNS (natural sequence RNA bind-n-seq); RBNS binding buffer (assumed for nsRBNS): 25 mM Tris pH 7.5, 150 mM KCl, 3 mM MgCl2, 0.01% Triton X-100, 500 ug/ml BSA, 20 U/ml SUPERase-In, 4 C; UNK is unkempt and MSI1 is Musashi-1; names of the RNAs are library labels; protein concentration not given here; high values mean tight binding
Sequence (Q61474 whole entry): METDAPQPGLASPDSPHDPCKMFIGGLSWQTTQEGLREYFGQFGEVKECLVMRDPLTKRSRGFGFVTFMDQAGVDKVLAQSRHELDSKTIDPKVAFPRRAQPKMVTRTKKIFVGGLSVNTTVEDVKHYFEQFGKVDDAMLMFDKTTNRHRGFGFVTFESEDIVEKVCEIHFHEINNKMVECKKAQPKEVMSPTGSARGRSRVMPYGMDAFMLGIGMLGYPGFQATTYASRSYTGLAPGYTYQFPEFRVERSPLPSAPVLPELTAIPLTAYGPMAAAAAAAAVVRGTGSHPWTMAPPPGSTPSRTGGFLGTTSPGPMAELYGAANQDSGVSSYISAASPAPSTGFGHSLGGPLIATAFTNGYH

| Binder | binding signal [enrichment R] |
| --- | --- |
| B1 | 0.347 |
| B2 | 1.88 |
| B3 | 0.411 |
| B4 | 0.451 |
| B5 | 1.38 |
| B6 | 3.3 |
| B7 | 0.297 |
| B8 | 0.83 |
| B9 | 0.549 |
| B10 | 33.5 |
| B11 | 19.9 |
| B12 | 1.46 |
| B13 | 28.2 |
| B14 | 0.424 |
| B15 | 0.337 |
| B16 | 0.818 |
| B17 | 51.5 |
| B18 | 0.609 |
| B19 | 6.36 |
| B20 | 0.612 |
| B21 | 1.51 |
| B22 | 0.762 |
